Results on six compounds are retold here after PubChem BioAssay (EPA / NIEHS).

Read-out in assay [1]: Thrombomodulin, THBD (gene 7056)
Briefly: BSK_CASM3C_Thrombomodulin: BioMAP Diversity Plus: CASM3C Assay for Thrombomodulin Biomarker Activity (AID 2283051).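 Also: thrombomodulin protein level measured by ELISA 24 h after dosing.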 Particulars: primary human coronary artery smooth muscle cells; actives raise or lower the signal.

Read-out in assay [2]: Tissue Factor, F3 (gene 2152)
Briefly: BSK_CASM3C_TissueFactor: BioMAP Diversity Plus: CASM3C Assay for Tissue Factor Biomarker Activity (AID 2283052).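 Also: cell surface tissue factor protein level read by ELISA.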 Particulars: primary human coronary artery smooth muscle cells; actives raise or lower the signal.

Read-out in assay [3]: Interferon-gamma inducible Protein 10 (IP10), CXCL10 (gene 3627)
Briefly: BSK_hDFCGF_IP10: BioMAP Diversity Plus: hDFCGF Assay for Interferon-gamma inducible Protein 10 (IP10) Biomarker Activity (AID 2283053). To be noted: primary human foreskin fibroblasts; actives raise or lower the signal. The method, boiled down: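 Chemical-treated human skin fibroblasts (primary) were sampled at 24 h for IP-10 by ELISA. Both increases and decreases relative to DMSO were scored.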

Read-out in assay [4]: Urokinase-type plasminogen activator receptor (uPAR), PLAUR (gene 5329)
Briefly: BSK_CASM3C_uPAR: BioMAP Diversity Plus: CASM3C Assay for Urokinase-type plasminogen activator receptor (uPAR) Biomarker Activity (AID 2283054).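 Also: cell-surface uPAR protein level quantified by ELISA.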 Particulars: primary human coronary artery smooth muscle cells; actives raise or lower the signal.

Read-out in assay [5]: Vascular cell adhesion molecule 1 (VCAM1), VCAM1 (gene 7412)
Briefly: BSK_CASM3C_VCAM1: BioMAP Diversity Plus: CASM3C Assay for Vascular cell adhesion molecule 1 (VCAM1) Biomarker Activity (AID 2283055).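 Also: VCAM-1 protein level quantified by ELISA on the cells.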 Particulars: primary human coronary artery smooth muscle cells; actives raise or lower the signal.

Read-out in assay [6]: Collagen III, COL3A1 (gene 1281)
Briefly: BSK_hDFCGF_CollagenIII: BioMAP Diversity Plus: hDFCGF Assay for Collagen III Biomarker Activity (AID 2283056). Particulars: primary human foreskin fibroblasts; actives raise or lower the signal. In outline: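 Human foreskin fibroblast primary cultures sampled 24 h after dosing; Collagen III quantified by ELISA. Signal fitted bidirectionally against DMSO baseline.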

Read-out in assay [7]: Epidermal growth factor receptor (EGFR), EGFR (gene 1956)
Briefly: BSK_hDFCGF_EGFR: BioMAP Diversity Plus: hDFCGF Assay for Epidermal growth factor receptor (EGFR) Biomarker Activity (AID 2283057). To be noted: primary human foreskin fibroblasts; actives raise or lower the signal. In outline: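 Cell-based multiplexed assay in primary human foreskin fibroblasts. EGFR is read by ELISA 24 h after treatment and compared with DMSO controls.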

Read-out in assay [8]: Interleukin-8 (IL8), CXCL8 (gene 3576)
Nature of the assay: BSK_hDFCGF_IL8: BioMAP Diversity Plus: hDFCGF Assay for Interleukin-8 (IL8) Biomarker Activity (AID 2283058). To be noted: primary human foreskin fibroblasts; actives raise or lower the signal. The method, boiled down: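 Primary human foreskin fibroblasts (hDFCGF system) dosed with chemical; IL-8 measured by ELISA 24 hours later. Bidirectional curve fitting relative to DMSO baseline; cytotoxicity tracked in parallel cultures by SRB total protein staining.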

Assay [9] can be described thus: BSK_hDFCGF_Proliferation: Cell Proliferation Assessment in the BioMAP Diversity Plus: hDFCGF Assay (AID 2283059).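 Also: curves fitted for both rise and fall of signal versus DMSO baseline.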 Particulars: primary human foreskin fibroblasts. In outline:
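Total protein read at 560 nm after 0.1% SRB staining of TCA-fixed human skin fibroblasts, […]. Activity is fitted in both directions relative to DMSO as baseline.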

Read-out in assay [10]: Macrophage colony-stimulating factor (MCSF), CSF1 (gene 1435)
Nature of the assay: BSK_hDFCGF_MCSF: BioMAP Diversity Plus: hDFCGF Assay for Macrophage colony-stimulating factor (MCSF) Biomarker Activity (AID 2283060). Particulars: primary human foreskin fibroblasts; actives raise or lower the signal. The method, boiled down:
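Human foreskin fibroblast primary cultures; M-CSF measured by ELISA 24 hours after chemical dosing. Bidirectional fitting relative to DMSO, with overt cytotoxicity tracked by parallel SRB total-protein staining (0.1% SRB, 10% TCA fixation, 560 nm).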

The nature of assay [11]: BSK_hDFCGF_SRB: Viability Assessment in the BioMAP Diversity Plus: hDFCGF Assay (AID 2283061).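 Also: cells exposed to compound for 24 h before the read.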 To be noted: primary human foreskin fibroblasts. In outline:
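Human foreskin fibroblasts in 96-well plates were treated 24 h. Total protein was measured by 0.1% SRB staining after 10% TCA fixation, read at 560 nm. Data were fitted bidirectionally against DMSO.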

Read-out in assay [12]: TIMP metallopeptidase inhibitor 1 (TIMP1), TIMP1 (gene 7076)
Nature of the assay: BSK_hDFCGF_TIMP1: BioMAP Diversity Plus: hDFCGF Assay for TIMP metallopeptidase inhibitor 1 (TIMP1) Biomarker Activity (AID 2283062). Particulars: primary human foreskin fibroblasts; actives raise or lower the signal. In outline: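 Human foreskin fibroblast primary cultures dosed for 24 h; secreted/surface TIMP-1 quantified by ELISA. Bidirectional curve fitting against DMSO baseline; cytotoxicity tracked in parallel cultures by SRB total-protein staining.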

Read-out in assay [13]: Monokine induced gamma interferon (MIG), CXCL9 (gene 4283)
Nature of the assay: BSK_hDFCGF_MIG: BioMAP Diversity Plus: hDFCGF Assay for Monokine induced gamma interferon (MIG) Biomarker Activity (AID 2283063). To be noted: primary human foreskin fibroblasts; actives raise or lower the signal. The method, boiled down: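 MIG/CXCL9 measured by ELISA 24 h after dosing primary human skin fibroblasts. Activity fitted in both directions against DMSO controls. Cytotoxicity was checked in parallel cultures by SRB staining read at 560 nm.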

Read-out in assay [14]: Matrix Metallopeptidase 1 (MMP1), MMP1 (gene 4312)
Nature of the assay: BSK_hDFCGF_MMP1: BioMAP Diversity Plus: hDFCGF Assay for Matrix Metallopeptidase 1 (MMP1) Biomarker Activity (AID 2283064). To be noted: primary human foreskin fibroblasts; actives raise or lower the signal. The method, boiled down: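 Human foreskin fibroblasts exposed to chemical for 24 h; MMP1 detected by ELISA, with DMSO as baseline for bidirectional fitting.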

Read-out in assay [15]: Vascular cell adhesion molecule 1 (VCAM1), VCAM1 (gene 7412)
Nature of the assay: BSK_hDFCGF_VCAM1: BioMAP Diversity Plus: hDFCGF Assay for Vascular cell adhesion molecule 1 (VCAM1) Biomarker Activity (AID 2283065).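 As to AC50: VCAM-1 protein level quantified by ELISA after 24 h chemical exposure.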 To be noted: primary human foreskin fibroblasts; actives raise or lower the signal. In outline: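 Human foreskin fibroblast primary cells dosed with chemical, VCAM-1 measured by ELISA at 24 h. Bidirectional curve fitting relative to DMSO as negative control/baseline.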

Read-out in assay [16]: Plasminogen activator inhibitor-1 (PAI1), SERPINE1 (gene 5054)
Briefly: BSK_hDFCGF_PAI1: BioMAP Diversity Plus: hDFCGF Assay for Plasminogen activator inhibitor-1 (PAI1) Biomarker Activity (AID 2283066). Particulars: primary human foreskin fibroblasts; actives raise or lower the signal. The method, boiled down:
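Human skin fibroblast cultures receive chemical for 24 h before PAI-1 is measured by ELISA; signal changes are fitted bidirectionally against DMSO-treated wells.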

Read-out in assay [17]: Intercellular Adhesion Molecule 1 (ICAM1), ICAM1 (gene 3383)
Nature of the assay: BSK_KF3CT_ICAM1: BioMAP Diversity Plus: KF3CT Assay for Intercellular Adhesion Molecule 1 (ICAM1) Biomarker Activity (AID 2283067). To be noted: primary human keratinocytes with fibroblasts; actives raise or lower the signal. In outline:
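Human keratinocyte–foreskin fibroblast co-culture was treated for 24 h. Cell-surface ICAM-1 was quantified by ELISA, fitted bidirectionally relative to DMSO. Cytotoxicity was checked in parallel cultures by SRB total-protein staining.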

Read-out in assay [18]: Interferon-gamma inducible Protein 10 (IP10), CXCL10 (gene 3627)
Nature of the assay: BSK_KF3CT_IP10: BioMAP Diversity Plus: KF3CT Assay for Interferon-gamma inducible Protein 10 (IP10) Biomarker Activity (AID 2283068). To be noted: primary human keratinocytes with fibroblasts; actives raise or lower the signal. In outline: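 Human keratinocyte plus foreskin fibroblast primary co-culture exposed to test chemical for 24 h; IP-10 measured by ELISA. Concentration-response fitted bidirectionally against DMSO control as baseline.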

Assay [19] is described as follows: BSK_KF3CT_SRB: Viability Assessment in the BioMAP Diversity Plus: KF3CT Assay (AID 2283069).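 Also: read 24 h after compound addition; fitted for both signal gain and loss against DMSO baseline.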 To be noted: primary human keratinocytes with fibroblasts. The method, boiled down: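 Overt cytotoxicity is assessed as total protein by sulforhodamine B staining in parallel human skin co-cultures at 24 h after dosing. DMSO serves as negative control and baseline.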
Read-out in assay [20]: Interleukin-1 alpha (IL1a), IL1A (gene 3552)
Nature of the assay: BSK_KF3CT_IL1a: BioMAP Diversity Plus: KF3CT Assay for Interleukin-1 alpha (IL1a) Biomarker Activity (AID 2283070). To be noted: primary human keratinocytes with fibroblasts; actives raise or lower the signal. In outline: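 Readout is IL-1a level by ELISA, compared bidirectionally with DMSO as baseline. Cells: human keratinocytes co-cultured with foreskin fibroblasts, harvested 24 h post-dose.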

The source holds several records for some structures; these can differ, active in one and inactive in another. Active and inactive are the calls of the source. The calls were made as follows: active = hit-call score of the fitted dose curve at least 0.9, where 1 is the maximum; inactive = score below 0.9.

As for `c1ccc2sc(SNC3CCCCC3)nc2c1`, the outcome in assay [1], in assay [2], in [3], in [4], in [5] and in [6] was inactive. The outcome in assay [7], in [8], in assay [9], in assay [10], in assay [11] and in assay [12] was inactive. The result in [13], in assay [14], in [15], in assay [16], in assay [17] and in assay [18] was inactive. Further, the outcome in assay [19] and in [20] was inactive.

As to `Nc1c(Oc2ccccc2)cc(O)c2c1C(=O)c1ccccc1C2=O`, the result in [1], in assay [2], in assay [4], in assay [5], in [6] and in [7] was inactive. Also, the result in assay [8], in assay [9], in [11], in [12], in assay [14] and in assay [16] was inactive. Besides, the outcome in assay [17], in [18], in [19] and in assay [20] was inactive. Also, the AC50 – broadly, the midpoint of the concentration-response curve, whichever way the signal moves – was 17 µM (active) in assay [3], 10 µM (active) in assay [10], 15.6 µM (active) in [13] and 15.8 µM (active) in assay [15].

Take `COc1ccccc1N`: the outcome in assay [1], in [2], in assay [3], in assay [4], in assay [5] and in assay [6] was inactive. The result in assay [7], in assay [8], in assay [9], in assay [10], in assay [11] and in [12] was inactive. In addition, the result in assay [13], in assay [14], in assay [15], in assay [16], in assay [17] and in assay [18] was inactive. The outcome in assay [19] and in assay [20] was inactive.

Turning to `O=c1oc2ccccc2c(O)c1C(CC(O)c1ccc(-c2ccc(Br)cc2)cc1)c1ccccc1` (configuration not stated), the outcome in [1], in [8] and in [12] was inactive. The AC50 was 16.2 µM (active) in assay [2]; 5.38 µM (active) in assay [3]; 21.8 µM (active) in assay [4]; 5.57 µM (active) in assay [5]; 0.632 µM (active) in assay [6]; 4.73 µM (active) in assay [7]. Moreover, the half-maximal activity concentration (AC50) was 5.25 µM (active) in [9]; 5.57 µM (active) in assay [10]; 5.28 µM (active) in assay [11]; 11.2 µM (active) in assay [13]; 6.12 µM (active) in [14]; 5.3 µM (active) in assay [15]. Also, the concentration at half-maximal activity (AC50) in assay [16] is 5.32 µM (active); in [17] it was 5.92 µM (active); in assay [18], 8.62 µM (active); in assay [19] it was 4.99 µM (active); in assay [20], 5.57 µM (active).

Take `CCCCOC(=O)COC(=O)c1ccccc1C(=O)OCCCC`: the result in assay [1], in [2], in assay [3], in assay [4], in assay [5] and in assay [6] was inactive. In addition, the outcome in assay [7], in assay [8], in [9], in [10], in [11] and in assay [12] was inactive. The outcome in assay [13], in assay [14], in assay [15], in [16], in [17] and in assay [18] was inactive. Moreover, the result in [19] and in assay [20] was inactive. The AC50 was 20 µM (active) in [9] and 26.6 µM (active) in assay [15].

For the compound `c1ccc(-c2cccc(-c3ccccc3)c2)cc1`, the AC50 in assay [1] is 20 µM (active); in assay [3], 29.5 µM (active); in assay [6], 11.7 µM (active); in assay [9], 11 µM (active); in [10], 20 µM (active); in assay [11], 12.2 µM (active). For the same compound, the concentration at half-maximal activity (AC50) was 20 µM (active) in assay [12]; 5.57 µM (active) in assay [14]; 12.4 µM (active) in assay [15]; 20 µM (active) in [16]; 7.05 µM (active) in assay [20]. Further, the result in assay [2], in assay [4], in assay [5], in assay [7], in assay [8] and in [13] was inactive. For the same compound, the result in assay [17], in assay [18] and in assay [19] was inactive.
